APOBEC3A inh: human APOBEC3A DNA deaminase inhibition. P31941. recombinant A3A, FAM/TAMRA ssDNA deamination fluorescence. inhibition, % at 20 µM. hit rate 0.41% among 330,000. AID 493011;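 active means at least 40% inhibition at 20 µM here, with at most 30% in a related deaminase screen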;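 further: plate controls were A3A with DMSO for no effect and wells lacking A3A enzyme for full effect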
PfM18AAP inh-1: PfM18AAP enzyme inhibition. recombinant PfM18AAP, H-Glu-NHMec fluorogenic cleavage. inhibition, % at 7.35 µM. hit rate 1.2% among 290,000. AID 1822;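 active means inhibition above the campaign mean inhibition over all tested compounds plus 3 SD, cut at about 28% in these data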;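 further: 0% = plate median of test compound wells and 100% = 2 mM ZnCl2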
Yeast superoxide: lowers age-related superoxide in aged yeast cells; superoxide response (% of plate mean), % at 10 µM; hit rate 0.18% among 330,000; S. cerevisiae aged cells, superoxide DHE fluorescence; stronger effect = lower value;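 active means superoxide response under a set limit, about three screen SD below normal, cut at about 65% in these data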;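 further: yeast aged for seven days with compound at 30 °C before DHE staining; 100% = average MFI of all compound-treated wells on the plate with controls excluded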
ALR inh: inhibitors of human sulfhydryl oxidase ALR; P55789; inhibition, % (test concentration not listed); hit rate 3.8% among 290,000; AID 485317; purified ALR, DTT oxidation, H2O2 HRP-luminol luminescence;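 active means mean replicate inhibition above about 79%, with every replicate also reaching it, limit read from the data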
Target sequence (P55789 whole entry, looked up): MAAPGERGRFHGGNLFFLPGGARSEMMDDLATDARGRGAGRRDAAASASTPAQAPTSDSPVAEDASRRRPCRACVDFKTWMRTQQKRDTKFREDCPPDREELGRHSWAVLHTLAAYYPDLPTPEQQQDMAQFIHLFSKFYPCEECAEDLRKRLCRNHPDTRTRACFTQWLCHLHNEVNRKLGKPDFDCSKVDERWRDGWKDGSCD
NRP1-CendR mod: NRP-1/CendR interaction modulation; O14786; FAM-RPARPAR peptide binding to NRP-1, fluorescence polarization; inhibition, % at 25 µM; hit rate 0.85% among 360,000;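 active means inhibition or corrected inhibition above about 18%, plus a signal ratio from 0.5 to 1.5, limit read from the data, passing the limit was not always enough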
A3G deaminase: blocks human APOBEC3G single-stranded DNA deamination; recombinant A3G, ssDNA deamination FAM/TAMRA fluorescence; hit rate 0.28% among 330,000; inhibition, % at 20 µM; Q9HC16;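 active means inhibition of at least 40% at 20 µM, with no more than 30% in the related APOBEC3A deaminase screen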;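 further: plate controls were DMSO wells with A3G for no effect and wells lacking A3G enzyme for full effect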
Target sequence (Q9HC16 whole entry, looked up): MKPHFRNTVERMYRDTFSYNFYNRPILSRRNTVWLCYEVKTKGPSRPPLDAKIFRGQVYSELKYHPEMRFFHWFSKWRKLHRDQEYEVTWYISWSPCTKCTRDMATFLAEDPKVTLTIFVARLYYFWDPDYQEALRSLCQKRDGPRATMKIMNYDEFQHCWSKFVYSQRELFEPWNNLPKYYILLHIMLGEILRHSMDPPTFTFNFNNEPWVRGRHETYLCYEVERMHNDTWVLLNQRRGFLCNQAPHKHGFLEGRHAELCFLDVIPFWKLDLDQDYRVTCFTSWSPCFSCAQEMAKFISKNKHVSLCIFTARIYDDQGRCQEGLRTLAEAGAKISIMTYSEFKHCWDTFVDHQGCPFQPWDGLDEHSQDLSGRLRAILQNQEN
PfM18AAP inh-2: confirmation of Plasmodium falciparum M18 aspartyl aminopeptidase inhibitors; inhibition, % at 7.35 µM; recombinant PfM18AAP, H-Glu-NHMec fluorogenic cleavage; shares compounds with PfM18AAP inh-1; hit rate 28% among 2,400;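 active means mean inhibition over replicate wells above the hit cutoff set for the earlier primary screen, cut at about 29% in these data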;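 further: 0% = median of test compound wells and 100% = 2 mM ZnCl2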
CTSL1 counter: Cathepsin L (human) inhibition, confirmation | shares compounds with PfM18AAP inh-1 | purified cathepsin L1, Z-Leu-Arg-MCA fluorescence | inhibition, % at 5.96 µM | 2,400 tested, under 10 active;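 active means average inhibition across replicates above the hit cutoff set in the earlier primary screen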;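 further: 0% = median of test compound wells and 100% = Z-Phe-Ala-diazomethylketone 1 µM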
* = called active by the depositor. Compounds with a hit are over-represented: about 5.2% of the library has one in this group of screens.

Screening COc1ccc(Nc2nc(N/N=C/c3ccc(N(C)C)cc3)nc(C)c2[N+](=O)[O-])cc1 returned APOBEC3A inh -1.4, PfM18AAP inh-1 48.6*, Yeast superoxide 83.8, ALR inh -0.8, NRP1-CendR mod -4.8, A3G deaminase -7.8, PfM18AAP inh-2 -52.7 and CTSL1 counter -0.8.
For CC(C)c1ccc(NC(=O)CSc2nc(=O)[nH]c3c2CCCC3)cc1 the results were APOBEC3A inh -2.7, Yeast superoxide 102.5, ALR inh -335.0, NRP1-CendR mod -8.2 and A3G deaminase -3.4.
Screening O=C(NCc1cc(C(F)(F)F)cc(C(F)(F)F)c1)C1CC(c2ccccc2[N+](=O)[O-])=NO1 (stereo not given) returned APOBEC3A inh -5.4, PfM18AAP inh-1 4.6, Yeast superoxide 95.1, ALR inh 5.3, NRP1-CendR mod -2.7 and A3G deaminase -14.0.
For COc1ccc(C(=O)NCC(=O)N/N=C/c2ccco2)cc1OC the results were APOBEC3A inh -3.8, PfM18AAP inh-1 43.6*, Yeast superoxide 113.4, NRP1-CendR mod -5.6, A3G deaminase 5.6, PfM18AAP inh-2 -53.8 and CTSL1 counter -5.9.
Screening CC(=O)Nc1ccc(S(=O)(=O)Nc2cc(Cl)ccc2N2CCOCC2)cc1 returned APOBEC3A inh -4.2, Yeast superoxide 103.5, ALR inh -2.4, NRP1-CendR mod 1.8 and A3G deaminase -5.5.
For O=C(CCC(=O)N1CCN(c2ccc(O)cc2)CC1)c1cccs1 the results were APOBEC3A inh -6.5, PfM18AAP inh-1 52.6*, Yeast superoxide 90.3, ALR inh 99.1*, NRP1-CendR mod 13.1, A3G deaminase 16.0, PfM18AAP inh-2 -18.1 and CTSL1 counter -29.2.
Screening CCc1nnc(N/N=C/c2c(F)cccc2Cl)n1N returned APOBEC3A inh -2.7, PfM18AAP inh-1 13.8, Yeast superoxide 97.9, ALR inh -0.8, NRP1-CendR mod 12.7 and A3G deaminase 1.1.
`COC(=O)C[C@@H]1C=C[C@@H](NC(C)=O)[C@@H](CO)O1` gave NRP1-CendR mod -2.2.
For COc1ccc(Nc2nc(NN)nc(C)c2[N+](=O)[O-])cc1 the results were APOBEC3A inh 4.5, PfM18AAP inh-1 51.8*, Yeast superoxide 104.8, ALR inh -5.0, NRP1-CendR mod -5.8, A3G deaminase 1.5, PfM18AAP inh-2 22.2 and CTSL1 counter -1.1.
Screening c1ccc(-c2nc3ccccn3c2NC2CCCC2)nc1 returned APOBEC3A inh -0.3, PfM18AAP inh-1 -1.4, Yeast superoxide 80.8, ALR inh inconclusive, NRP1-CendR mod -2.0 and A3G deaminase -1.8.
Screening CN1CCc2c(sc3c2c(=O)n(-c2ccccc2)c2n[nH]c(=S)n32)C1 returned APOBEC3A inh 1.0, PfM18AAP inh-1 37.8*, Yeast superoxide 98.5, ALR inh 64.5, NRP1-CendR mod 3.6, A3G deaminase 14.5, PfM18AAP inh-2 -22.5 and CTSL1 counter 2.5.
`COC(=O)Oc1ccc(/C=C/C(=O)OC(C)C)cc1OC(=O)OC` gave APOBEC3A inh -2.2, PfM18AAP inh-1 71.7*, Yeast superoxide 106.3, ALR inh 95.1*, NRP1-CendR mod -6.1, A3G deaminase -8.6, PfM18AAP inh-2 42.6* and CTSL1 counter -5.6.
`CCOC(=O)C1=C(C)NC(SCC(=O)OC)=C(C#N)C1c1ccc(C(=O)OC)cc1` (stereo not given) gave APOBEC3A inh -1.4, PfM18AAP inh-1 36.5*, Yeast superoxide 100.6, ALR inh -1.8, NRP1-CendR mod -11.7, A3G deaminase -3.4, PfM18AAP inh-2 -12.1 and CTSL1 counter 4.6.
COC(=O)c1c(SCC(=O)Nc2ccc(C)cc2)nc(=O)[nH]c1C was read as APOBEC3A inh -3.1, PfM18AAP inh-1 6.7, Yeast superoxide 96.0, ALR inh 52.5, NRP1-CendR mod -16.3 and A3G deaminase -5.0.
For Cc1ccc(S(=O)(=O)CCC(=O)NCc2ccccc2)cc1 the results were APOBEC3A inh -2.9, PfM18AAP inh-1 4.1, Yeast superoxide 103.4, ALR inh -3.6, NRP1-CendR mod -2.9 and A3G deaminase -8.1.
Screening CCOC(=O)C1=C(O)/C(=C\c2ccc(O)c(OCC)c2)N=C1C returned APOBEC3A inh 8.0, PfM18AAP inh-1 40.5*, Yeast superoxide 99.4, ALR inh 95.3*, NRP1-CendR mod -18.9, A3G deaminase 4.0, PfM18AAP inh-2 -41.4 and CTSL1 counter 2.1.
Screening Cc1ccccc1CSCC(=O)NC1CCCC1 returned APOBEC3A inh -0.2, PfM18AAP inh-1 1.9, Yeast superoxide 90.8, NRP1-CendR mod -1.2 and A3G deaminase -2.0.
`O=C(c1ccccc1)N1CCN(c2ccc([N+](=O)[O-])c(NCc3cccnc3)c2)CC1` gave APOBEC3A inh -5.7, PfM18AAP inh-1 43.8*, Yeast superoxide 111.3, NRP1-CendR mod 2.0, A3G deaminase -1.4, PfM18AAP inh-2 -52.8 and CTSL1 counter 0.5.
For O=C(CNS(=O)(=O)c1ccccc1)NNC(=O)C(Cl)Cl the results were APOBEC3A inh -3.5, PfM18AAP inh-1 50.2*, Yeast superoxide 88.1, ALR inh -0.4, NRP1-CendR mod 12.4, A3G deaminase -4.7, PfM18AAP inh-2 27.0 and CTSL1 counter 9.4.
`Oc1ccc(C(=S)N2CCCCC2)cc1` gave APOBEC3A inh 8.6, PfM18AAP inh-1 -18.1, Yeast superoxide 103.9, ALR inh 9.9, NRP1-CendR mod -4.8 and A3G deaminase 4.1.
C/C(=N\Nc1nc(C(=O)O)cs1)c1ccccc1 was read as APOBEC3A inh -4.6, PfM18AAP inh-1 41.9*, Yeast superoxide 93.1, ALR inh 20.4, A3G deaminase -6.7, PfM18AAP inh-2 -29.2 and CTSL1 counter -4.2.
Screening CCN(CC)C(=O)c1ccc2c(c1)N(Cc1ccccc1)C(=O)CS2=O (stereo not given) returned APOBEC3A inh 7.4, PfM18AAP inh-1 54.5*, Yeast superoxide 97.3, ALR inh -4.6, NRP1-CendR mod -4.5, A3G deaminase 12.5, PfM18AAP inh-2 -24.8 and CTSL1 counter -2.9.
`O=C(Nc1ccc(Br)cc1)Nn1cnnc1` gave APOBEC3A inh 3.3, PfM18AAP inh-1 73.3*, Yeast superoxide 105.5, ALR inh -1.0, NRP1-CendR mod -6.2, A3G deaminase -4.0, PfM18AAP inh-2 56.3* and CTSL1 counter -2.2.
Screening COc1ccc(-c2cn(-c3ccccc3)c(=S)[nH]2)cc1OC returned APOBEC3A inh -2.1, PfM18AAP inh-1 43.6*, Yeast superoxide 97.9, ALR inh -6.9, NRP1-CendR mod -4.3, A3G deaminase -0.3, PfM18AAP inh-2 10.5 and CTSL1 counter -5.1.
For CCc1ccc(CN2CCSCC2)cc1 the results were APOBEC3A inh -3.4, PfM18AAP inh-1 0.8, Yeast superoxide 98.7, ALR inh -4.2, NRP1-CendR mod 5.5 and A3G deaminase -6.5.
CCC(C)NC(=O)Nc1ccc(Br)cc1Cl (stereo not given) was read as APOBEC3A inh -1.9, PfM18AAP inh-1 6.8, Yeast superoxide 98.3, NRP1-CendR mod -5.1 and A3G deaminase -4.8.
For COCc1[nH]nc2c1C(c1cc(OC)c(O)c(OC)c1)C(C#N)=C(N)O2 (stereo not given) the results were APOBEC3A inh 0.9, PfM18AAP inh-1 37.6*, Yeast superoxide 104.8, ALR inh 10.6, NRP1-CendR mod -6.8, A3G deaminase 4.4, PfM18AAP inh-2 -4.3 and CTSL1 counter 4.7.
